Data as given in ChEMBL document CHEMBL4513216, “Probing the Open Global Health Chemical Diversity Library for Multistage-Active Starting Points for Next-Generation Antimalarials” (ACS Infect Dis, 2020).
The whole screen tested about 69,000 compounds, of which about 8,600 (12%) showed an effect of 50% or more. The full list was thinned out, with strong results kept by preference.

Test system: Plasmodium berghei
Assay: Screen against P. berghei liver stage (PbLuc), transformed with Luciferase, at 10uM
Assay type: functional, HepG2
Details: tested at 10 uM

Structure (SMILES) | INHIBITION [%]
CN1CCN(c2cc(CNC(=O)c3cnccn3)ccn2)CC1 | 35.3
CCS(=O)(=O)N(C)CCCNCc1c(C)nn(C)c1N(C)C | 19.15
CCCc1n[nH]c(=O)n1Cc1ccc(OC)cc1 | -32.6
Cn1cc(I)c(C(=O)NC2CCCC2)n1 | -13.2
Cc1nn(C)c(C)c1CC(=O)NCC1(C(N)=O)CCOCC1 | 47.7
Cc1nc(-c2cn(CCN)nn2)n(-c2ccc(C(F)(F)F)cc2)n1 | 76.8
CC(C)OCCN1CCC(Nc2ccc(C#N)cc2F)CC1 | 27.2
CN(CCNC(=O)Nc1cnn(C)c1)Cc1ccc(F)cc1 | 49.3
CCN(CC)C(=O)c1ccc(Cl)c(NC(=O)c2cc(C(C)C)on2)c1 | 43
CNC(=O)N1CCC2(CC1)c1ncc(C)n1CCN2C | 48.4
CC(=O)N[C@@H]1CN(C(=O)c2cnc3ccccc3c2)C[C@H]1O | 22
CC(=O)Nc1cc(C2CC2)nn1-c1nc(C)c(C)c(=O)[nH]1 | 72.4
c1cnc(-c2nc(CN3CCN(CC4CC4)CC3)cs2)nc1 | 77.85
COCCCC1CCN([C@@H]2c3ccccc3C3(CCNCC3)[C@H]2O)CC1 | 17.5
CN1CCCC2(CC1)CCN(C(=O)CCc1ccccc1O)CC2 | 56.5
Cc1nn(C)c(C)c1-c1cc(-c2cnn(C)c2C2CC2)c(C#N)c(N)n1 | 34.5
COc1ccccc1CCNC(=O)N(C)C(C)CS(C)(=O)=O (stereo unspecified) | 38.7
CC1(C)CC(N(Cc2cccnc2)Cc2cccc(F)c2)CC(C)(C)N1 | 75.3
CCc1noc(C(C)N2CCC(N3CCCCC3)CC2)n1 (stereo unspecified) | 44.1
CC(C)N1CCCC2(CCN(Cc3noc(C4CCCC4)n3)C2)C1=O (stereo unspecified) | 70.2
CCc1nc(CN(C)C2CCN(CCn3cccn3)C2)no1 (stereo unspecified) | 14.1
Cc1nc(C)n(CC2CN(Cc3cccc(C#N)c3)CCO2)n1 (stereo unspecified) | 10.5

Structure (SMILES) | INHIBITION [%]
CN1CCN(C(=O)c2cn3ccsc3n2)[C@H]2CS(=O)(=O)C[C@H]21 | 38.5
CSCC(=O)NC(Cc1ccc(C)cc1)c1ccccn1 (stereo unspecified) | 21.3
O=C(NC1CC1)C1CCN(c2nc3nc[nH]c(=O)c3s2)CC1 | 50.2
COc1ccc(CNC(=O)CCc2c(C)noc2C)cc1F | -4.93
NCC1Cc2cc(-c3nccc(N4CCC(O)CC4)n3)cc(F)c2O1 (stereo unspecified) | 20.5
CCN1CC(C(=O)N2CCc3cc(C(=O)N(C)C)n(C)c3C2)CCC1=O (stereo unspecified) | 51.7
Cc1csc(NC(=O)[C@@H]2C[C@H]3[C@H](CCN3c3ncccn3)O2)n1 | -16.2
O=C(c1cocn1)N1C[C@@H]2CN(CC3CC3)CCO[C@@H]2C1 | 6.83
Cc1nc(C2CCCN(C(=O)c3scnc3C)C2)no1 (stereo unspecified) | 18.1
Cc1ccnc(NC(=O)c2ccc(F)c(S(=O)(=O)NC3CC3)c2)c1 | -25.4
O=C(NCCN1CCCCCC1=O)c1ccn(-c2ccc(F)cc2)n1 | 13.3
Cc1n[nH]c(C)c1-c1nccnc1CC1CCN(S(C)(=O)=O)C1 (stereo unspecified) | -3.31
Cc1nc[nH]c1-c1nccn1CCN1CCCOC1=O | 39.6
CC1CCN(Cn2nc(-c3ccc(F)cc3)oc2=O)CC1 | 9.25
Cc1sc2nc(CCN)nc(N3CCS(=O)(=O)CC3)c2c1C | 31.3
CN(C)C(=O)C1CCN(Cn2nc(-c3ccc(F)cc3)oc2=O)CC1 | 34.7
O=S(=O)(C1CC1)N1CCOC2(CCCN(c3cccc(F)c3)C2)C1 (stereo unspecified) | -57.1
CN(Cc1ccccc1)c1ccc(C(F)(F)F)cn1 | 38.6
Cc1cnn(CC2CCCCN2CC(=O)Nc2nc(C)cs2)c1 (stereo unspecified) | 33.8
Cn1nccc1-c1nnn2c1COCC(CNC1CCOCC1)C2 (stereo unspecified) | 45.7
CCCc1nnsc1C(=O)N1CCN(CC(O)C2CC2)CC1 (stereo unspecified) | 37.4
O=C(c1ccc2c(c1)OCO2)N1CCC(Nc2cccnn2)CC1 | 31.9

Structure (SMILES) | INHIBITION [%]
CC(C)=CCN1C[C@@H]2CC[C@H]1CN(C(=O)CCc1nnc(C)[nH]1)C2 | 41.2
CCOCCNC(=O)c1cccc(Cn2nc(C)cc2C)c1 | -89.3
Cc1ccccc1OC(C(=O)N1CCC2(CC1)CN(C)C(=O)O2)C(C)C (stereo unspecified) | 41.5
O=c1cc(N2CCCCC2)cnn1CCCn1cccn1 | -54
COc1ccc2c(c1)CC(NCc1cccc(NC(C)=O)c1)CC2 (stereo unspecified) | 59.1
COCc1cc(O)nc(C2CCCN(Cc3cc(OC)ccc3F)C2)n1 (stereo unspecified) | 52.3
CCn1cc(NC(=O)NCCN2CCc3ccccc3C2)cn1 | 17.5
O=C(c1cnccn1)N1CCN(CC2CC2)c2ncccc2C1 | -21.1
CCCNC(=O)C1(CC2CC(c3ccccc3OC)=NO2)CCOCC1 (stereo unspecified) | 29.2
COc1ccc(CNC(=O)Cc2csc(C(C)=O)c2)cc1 | 33
Cc1sc(NC(=O)CN(C)CCOc2cccc(F)c2)c(C)c1C | 9.14
O=C(NCCc1ccn(-c2ccccc2)n1)N1CCSCC1 | 62.9
c1cn(-c2nccnc2C2CCCN(C3CCOCC3)C2)cn1 (stereo unspecified) | 18.805
O=C(NCC1CCC1)c1cccc(CN2CCS(=O)(=O)CC2)c1 | 33.4
O=C(c1cc(Cl)c2c(c1)OCCCO2)N(CC1CCOC1)C1CC1 (stereo unspecified) | 30.9
COCCN(Cc1cccnc1)c1nc(C)nc2oc(C)nc12 | 44.3
O=C(c1ccccn1)N1CCN(C(c2ccccc2)C(F)(F)F)CC1 (stereo unspecified) | 51.7
NC1CCCCN(Cc2cc(-c3ccccc3OC(F)(F)F)no2)C1 (stereo unspecified) | 79.7
CC(C(=O)N1CCCCCC1)N1CCN(c2nccs2)CC1 (stereo unspecified) | 31.1
Cc1cc(C)cc(OCCN(C)Cc2ccc(S(=O)(=O)N(C)C)o2)c1 | 7.39
COc1c(C2CCCN2Cc2nnc(C3CC3)n2C)c(C)nn1C (stereo unspecified) | 5.94
Cc1cc2nc(CN(C)c3ccccc3)cc(=O)n2o1 | 12.9
